Screening data (PubChem BioAssay)
Epigenetic reg – derepresses silenced GFP reporter in murine cells. AID 1865. Potency, µM (doses to about 53.9 µM), for the others: at the top dose GFP activation, most hits filed as activators. murine LDR cells, GFP reporter derepression, 30 h. 0.2% of 280,000 active; note: % of control where 0% means no effect; nearly all actives have a fitted effect of over 60% in size
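Murine LDR cells carrying a silenced, genomically integrated CMV-driven GFP reporter were exposed to compound for 30 hours at 37 C. After PBS washes, GFP-positive cells (20–120 um objects) were counted by laser-scanning microplate cytometry.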
PINK1 expr mod – modulators of PINK1 expression. Potency, µM (doses to about 76.6 µM), for inactives: at the highest dose activation (PINK1 increase), most hits filed as activators. PINK1 immunofluorescence, high-content cytometry, 24 h. 0.2% of 410,000 active; active = well fitted activation curve with a large enough effect; inconclusive = small, poorly fitted or top-dose-only effect; cell line not stated here; note: % of control where 0% means no effect; nearly all actives have a fitted effect of over 65% in size
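Cells are seeded, rested 12 hours, then given compound at five concentrations or DMSO for 24 hours. After fixation, blocking and antibody staining, PINK1 amount and mitochondrial localization are scored; CCCP serves as control.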
Sfp inh – blocks B. subtilis Sfp PPTase activity; Q9F4F7; 3.5% of 310,000 active; AID 1490; Potency, µM, inactives show largest response in the series, negative = inhibition, actives largely listed as inhibitors; Biochemical Sfp PPTase activity, qHTS;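 note: the enzyme is Sfp with the accession as filed and its product quenches rhodamine fluorescence; 0% = enzyme reaction without inhibitor and -100% = no enzyme wells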
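Compounds were incubated with enzyme (final 15 nM) for 15 min at room temperature before substrate addition started the reaction. Fluorescence at 525 nm excitation, 598 nm emission was recorded immediately and after 30 minutes.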
VP16 counter – inhibits Gal4-VP16 luciferase reporter, ROR gamma counter-screen | Drosophila S2 Gal4-VP16 UAS-luciferase, luminescence, 20 h | Potency, µM (top dose mostly 53.6 µM), for the others: at the highest dose activity, negative = inhibition, hits mostly inhibitors | 3.5% of 310,000 active;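 note: Gal4-VP16 expression switched on by copper sulfate through the metallothionein promoter; % is set by controls: 0 for no effect and ±100 for the full control effect; nearly all actives have a fitted effect of over 50% in size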
RORgamma inh – blocks mouse ROR gamma transcriptional activity; P51450; Potency, µM (doses to about 53.6 µM), for the others: at the top dose activity change, negative = inhibition, usual class: inhibitors; 5.4% of 310,000 active; Drosophila S2 Gal4-RORgamma UAS-luciferase reporter, 20 h; AID 2551; note: % is set by controls: 0 for no effect and ±100 for the full control effect; nearly all actives have a fitted effect of over 60% in size
Target sequence (P51450 whole entry, looked up, the tested form may be a part): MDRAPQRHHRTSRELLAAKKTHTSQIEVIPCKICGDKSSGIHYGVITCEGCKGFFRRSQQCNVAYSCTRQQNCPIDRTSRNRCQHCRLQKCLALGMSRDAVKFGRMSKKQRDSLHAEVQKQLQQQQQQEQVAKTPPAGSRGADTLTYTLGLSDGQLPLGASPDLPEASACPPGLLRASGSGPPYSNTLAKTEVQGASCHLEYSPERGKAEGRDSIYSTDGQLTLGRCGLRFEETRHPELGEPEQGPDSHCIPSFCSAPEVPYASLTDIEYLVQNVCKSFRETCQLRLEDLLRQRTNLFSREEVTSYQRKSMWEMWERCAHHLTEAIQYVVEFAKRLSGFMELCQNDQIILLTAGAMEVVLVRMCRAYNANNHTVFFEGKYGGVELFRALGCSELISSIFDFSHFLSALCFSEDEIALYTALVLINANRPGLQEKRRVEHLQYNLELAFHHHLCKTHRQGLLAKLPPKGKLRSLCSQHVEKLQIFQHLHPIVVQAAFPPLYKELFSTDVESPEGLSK
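A Gal4/UAS one-hybrid system in insect cells: metallothionein-promoter Gal4–ROR gamma fusion plus Photinus luciferase reporter. Copper sulfate 700 uM final, 20 hr ambient incubation, luminescent detection after 10 min with reagent.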
ClpP mod – qHTS Assay for Activators of ClpP; ATP-dependent Clp protease proteolytic subunit (Bacillus subtilis (strain 168)), P80244; purified B. subtilis ClpP, FRET peptide cleavage, 20 min; Potency, µM (titrated, usually from 57.5 µM), without a hit: at the top dose activity change, negative = active; 1.9% of 340,000 active; active = well fitted falling curve with a large enough effect; inconclusive = small, poorly fitted or top-dose-only effect; inactive = no such curve, though single readings can be large or run the other way; note: the source files actives as falling curves though it sought activators and does not explain the sign; nearly all actives have a fitted effect of over 65% in size
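FRET quenching reversal measured ClpP activation: 10 microg/mL B. subtilis ClpP at pH 8 with the FRET-FV decapeptide, read at 430 nm after 320 nm excitation. The 20-min minus 0-min signal was scaled between DMSO/no-enzyme wells and ADEP (5.8 microM final).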
* marks the source's active call; other numbers are inactive results; ? = inconclusive; nt = no result given; [ ] = dose if it differs, or a comment. In the library only some 8.1% were active in any assay of this set; here they are far more common. Unless noted, calls come from the whole dose curve; as a rule, active = well fitted curve in the direction sought with a large enough effect; inconclusive = small, poorly fitted or top-dose-only effect, or another doubt; inactive = no such curve, though single readings can be large; an effect the other way counts as inactive or inconclusive. Potency is the fitted concentration of half-maximal effect.

SMILES	Epigenetic reg	PINK1 expr mod	Sfp inh	VP16 counter	RORgamma inh	ClpP mod
CCOc1ccc2[nH]c(=O)c(C(c3nnnn3C3CCCCC3)N3CCN(CC)CC3)cc2c1 (stereo not drawn)	6%	-3%[38.3 µM]	24%	-1%	-2%	25µM*
COc1cc(/C=N/n2c(=S)[nH]nc(C)c2=O)cc([N+](=O)[O-])c1O	3%	2%	14µM*	-4%	-6%	nt
O=C(Nc1nccs1)C1CCN(S(=O)(=O)c2c(Cl)cccc2Cl)CC1	1%	-1%	7%	9%	8.9µM*	-2%
S=C(NCCc1ccccc1)Nc1ccc(Cl)cc1	-3%	15%	2%	?	6.3µM*	2%
COc1cccc(N2CN(C3CCCCC3)CNC2=S)c1	0%	0%	14%	-1%	?	nt
CN(C(=S)Nc1ccc(SC(F)F)cc1)c1ccc(O)cc1	5%	-2%	32µM*	?	15%	29%
COc1ccc(NC(=O)CSc2n[nH]c(-c3ccccn3)n2)cc1	nt	-1%	-13%	?	16µM*	nt
O=C(C[n+]1ccnc2ccccc21)c1ccc(Cl)cc1	nt	nt	nt	nt	nt	-3%
CC(C)CCNC(=O)CN1C(=O)COc2ccc(S(=O)(=O)N3CCOCC3)cc21	0%	3%	nt	nt	nt	-1%
COc1ccccc1NC(=S)NCc1cccnc1	0%	2%	-10%	-8%	3%	1%
NNc1nc(-c2ccccc2)cc(-c2ccccc2O)n1	0%	1%[38.3 µM]	-5%	13µM*	7.1µM*	-2%
C=CCC(C)(O)c1ccsc1 (stereo not drawn)	0%	nt	14%	-3%	-10%	nt
Cn1c(-c2ccc(-c3ccccc3)cc2)c[nH]c1=S	-1%	-1%	-23%	2.2µM*	0.79µM*	13µM*
Cc1nc2nc(SCC(=O)NC3CCC(C)CC3)nn2c(C)c1Cc1ccccc1 (stereo not drawn)	-4%	2%	nt	nt	nt	-6%
O=C(N/N=C/c1ccc[nH]1)c1cccc([N+](=O)[O-])c1	1%	2%	-6%	10µM*	7.9µM*	-1%
O=[N+]([O-])c1ccc(O)c(NC(=S)Nc2ccccc2)c1	4%	1%	50µM*	-22%	42%	1%
CCOC(=O)c1ccc(NC(=S)NCCC2=CCCCC2)cc1	2%	32µM*	48%	3.2µM*	2.8µM*	-14%
Cc1ccc(C)c(NC(=S)NNC(=O)c2csc3c2CCC(C)C3)c1 (stereo not drawn)	-2%	3%[38.3 µM]	-1%	-24%	5µM*	1%
O=C(N/N=C/C=C/c1ccccc1[N+](=O)[O-])c1cccnc1	0%	2%	9%	0%	0%	nt
CCn1c(SCC(=O)Nc2ccc(C(C)=O)cc2)nc2nc3c(cc2c1=O)CCCC3	0%	9%[38.3 µM]	-9%	?	?	1%
CCOC(=O)c1c(/N=C/c2cc([N+](=O)[O-])ccc2O)sc(C)c1C	0%	3%	40µM*	?	10%	4%
Cc1c(Cl)cccc1NC(=S)NCCc1ccccn1	-3%	0%	-6%	8.9µM*	2.5µM*	nt
Cc1nc(NC(=O)c2ccc(Cl)cc2)sc1Cc1ccc2c(c1)OCO2	1%	4%	20µM*	?	?	nt
O=C(Nc1ccc(Cl)cc1Cl)NC1CCCC1	0%	0%	20%	5%	14%	nt
COc1ccc(C(=O)CC(=O)C(=O)Nc2ccccc2OC)cc1	nt	-2%	3%	4.5µM*	5.6µM*	0%
Cc1cc(C(=O)OCC(=O)NCc2ccccc2)c2ccccc2n1	nt	2%	nt	nt	nt	0%
Cc1onc(-c2ccccc2Cl)c1C(=O)Nc1ccccc1C(N)=O	-2%	2%	11%	-9%	14%	-5%
O=C1C2C3C=CC(CO)(O3)C2C(=O)N1c1ccc(-c2ccccc2)cc1 (stereo not drawn)	1%	nt	5µM*	10µM*	6.3µM*	nt
